This is an account of results in PubChem BioAssay (NCI).

This is part of a sample that, as a whole, favours compounds with a hit. Of some 83,000 tested, about 20% had one in any assay.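 Single-dose data. Exposure time 48 hours. Values below 10 considered active.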 Activity calls are given as the source filed them.

In this assay the test system is UACC-257 melanoma. In words: NCI-60 one-dose screen, 48 h (100 = growth as untreated, 0 = no growth, -100 = all killed). The note with it: 10 µM unless noted.
Take `COC(=O)C[C@](O)(CCCC(C)(C)O)C(=O)O[C@H]1C(OC)=C[C@@]23CCCN2CCc2cc4c(cc2[C@@H]13)OCO4`: the growth is -28.2% (active). For `COc1cc(/C=C2\C(=N)N=C(SCc3nc4ccccc4[nH]3)NC2=O)ccc1O`, the growth is 105% (inactive). `N/C(=N\N=C\c1ccc([N+](=O)[O-])cc1)c1c(N)nc(=S)[nH]c1-c1ccc(Cl)cc1Cl`: the growth is 104% (inactive).

For the compound `CC1(c2cc3cc(Cl)ccc3oc2=O)NC(=O)c2c(/C=C/C(=O)OC3CC4CCC3(C)C4(C)C)cccc2N1` (stereo not given), the growth is 57.2% (inactive). `O=C(N=Nc1c(O)[nH]c2ccc(Cl)cc12)c1ccc2nc(-c3ccccc3)[nH]c2c1`: the growth was 109% (inactive). The same measure for `O=C(O)c1cccc(-c2ccc(/C=N/NC(=O)c3[nH]c4ccc(Br)cc4c3-c3ccccc3)o2)c1`: 93.8% (inactive). Take `CC1(C)CC[C@]2(C(=O)Nc3ccccc3)CC[C@]3(C)C(=CCC4[C@@]5(C)C[C@@H](O)[C@H](O)[C@@](C)(CO)C5CC[C@]43C)C2C1` (stereo not given in full): the growth was 65.6% (inactive). For the compound `O=c1[nH]c2ccccc2cc1CSc1cccc(Nc2nccc(-c3ccc4ccccc4c3)n2)c1`, the growth was 99.3% (inactive).

For `Clc1cccc(N/N=C/c2c[nH]c3ccc(Br)cc23)n1`, the growth was 57.6% (inactive).

With `CSc1ccc(NC(=O)c2ccc3nnn(/C(C#N)=C/c4ccccn4)c3c2)cc1`, the growth was -76.9% (active). Consider `Cc1c(C(=O)NNC(=O)c2ccc(Cl)cc2)nnn1-c1ccc(Cl)cc1`, for which the growth was 94.1% (inactive). The same measure for `CN(C)c1nc(NCCNS(=O)(=O)c2ccc(C(=O)/C=C/c3ccc(F)cc3)cc2)nc(Nc2ccc(F)cc2)n1`: -80.6% (active). In the case of `CNC(=O)c1cc(Oc2ccc3nc(NC(=O)Nc4cccc(OC(F)(F)F)c4)sc3c2)ccn1`, the growth is 47.9% (inactive).

In the case of `CC(C)(C)OC(=O)/C=C/c1cccc2c1C(=O)NC(C)(c1cc3cc(Cl)ccc3oc1=O)N2` (stereo not given), the growth was 41.7% (inactive). With `Cc1ccc(C2CC(c3ccc(S(=O)(=O)NCCNc4nc(Nc5ccc(F)cc5)nc(N(C)C)n4)cc3)=Nc3c(N)nc(N)nc3N2)cc1` (stereo not given), the growth was 75.4% (inactive). For `CC1=C(C(=O)OC(C)C)C(c2cccc(O)c2)NC(=S)N1` (stereo not given), the growth is 92.8% (inactive).

Take `C[C@H](Nc1nc(NCCc2ccccc2)nc2ccccc12)c1ccccc1`: the growth was -76% (active). In the case of `COc1ccc(-c2c(Nn3cnnn3)no[n+]2[O-])cc1` it was 71.8% (inactive); in that of `Cn1cc(NC(=O)c2cc(NC(=O)c3ccc(C#Cc4ccccc4)cc3)cn2C)cc1C(=O)NCCCN1CCOCC1`, -28.8% (active); in that of `COc1cc(NC(=O)c2cccc(C3CCc4c(cc(OC)c(OC)c4OC)O3)c2)cc(OC)c1OC` (stereo not given), 33.7% (inactive). For the compound `COc1ccc(-c2nnc3ccc(N/N=C/c4ccc(C)cc4)nn23)cc1`, the growth is 106% (inactive). `Cc1ccc(-n2c(-c3cc4ccccc4nc3Cl)noc2=O)cc1`: the growth was 95% (inactive). As to `CC(=O)Oc1ccccc1C(=O)[Se]CC(=O)Nc1cccc(C(F)(F)F)c1`, the growth is -24.2% (active).

Consider `N#Cc1c(-c2ccccc2Cl)cc(-c2ccc3ccccc3c2)[nH]c1=O`, for which the growth was 70.3% (inactive). Take `CCCCNC(=S)Nc1ccc(OCc2nc3ccccc3[nH]2)cc1`: the growth is 83.5% (inactive).

Turning to `COc1ccc(-c2nc3cc(C)ccc3n2CC(=O)N=Nc2c(O)[nH]c3ccccc23)cc1`, the growth is -7.27% (active). On to `COc1ccc(-c2nc3ccc(C(=O)NN4C(=O)c5ccc([N+](=O)[O-])cc5C4=O)cc3[nH]2)cc1`, for which the growth was 94.2% (inactive). In the case of `O=c1oc2ccccc2cc1-c1csc(N=Nc2c(O)[nH]c3ccc(Cl)cc23)n1`, the growth is 104% (inactive). Consider `CN(C)c1ccnc(CNCCSC2(c3ccccc3)c3ccccc3C=Cc3ccccc32)c1`, for which the growth was -66.3% (active). Turning to `COc1cc2c(c(OC)c1OC)C(=O)CC(c1cccc(NC(=O)c3cc(NC(=O)[C@@H](N)CO)ccc3C)c1)O2` (stereo not given in full), the growth is 104% (inactive). Regarding `COc1ccc(C(=O)/C=C/c2c(F)cccc2Cl)cc1S(N)(=O)=O`, the growth is 12.7% (inactive). With `O=C(Nc1cccc(-n2cnc3cc(-c4ccc(O)cc4)ccc32)c1)C1CC1`, the growth is 73.3% (inactive).

For `COc1ccc(C2(SCCNCc3cc(N(C)C)ccn3)c3ccccc3C=Cc3ccccc32)cc1`, the growth is 41.1% (inactive). In the case of `N/C(=N\c1nc2ccccc2s1)NC(=O)Nc1ccccc1Br` it was 54.8% (inactive); in that of `COc1ccc(C2=NN(c3ccccc3)C(c3ccc(OC)c(OCc4ccccc4)c3)C2)cc1OC` (stereo not given), 103% (inactive).
